Test results from PubChem BioAssay (NCATS).
Records with an inconclusive call do not appear. Calls of active or inactive are those of the source. Calls follow the shape of the dose curve; as a rule, active = well fitted cell-killing curve with a large enough effect; inconclusive = small, poorly fitted or top-dose-only effect, or effect the other way; inactive = no such curve, though single readings can be large or run the other way.

Assay: Viability qHTS for spleen associated tyrosine kinase inhibitor (SYKi) naive MV4-11 cells (AID 1963823); also: nearly all actives have a fitted effect of over 40% in size
Settings: MV4-11 AML viability, CellTiter-Glo luminescence, 72 h; series mostly up to 45 µM; viability (% of control): at the top concentration
Summary of the method: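 Read-out: CellTiter-Glo luminescence. Exposure: 72 hr, 37 C, 5% CO2, 95% humidity. Cells: MV4-11 without SYK inhibitor history, 500/well, qHTS format.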
Potency is read from the fitted curve at half-maximal effect.

| Compound | viability (% of control) | Potency |
| --- | --- | --- |
| CC1CCC23COC(=O)C2=CC(O)CC3C1(C)CCC1=CC(O)OC1=O (centres undefined) | 78.1% (inactive) | – |
| O=S(=O)(Nc1ccccn1)c1ccc(N=Cc2c(O)[nH]c3ccc4ncsc4c23)cc1 | – | 0.0944 µM (active) |
| C=C1C(=O)O[C@@H]2C[C@@]3(C)C[C@@H](O)C[C@H](C)C3=C[C@H]12 | – | 5.17 µM (active) |
| Cc1occc1C(=O)n1ccnc1 | 65% (inactive) | – |
| CC1=CCC2C(C)(CO)CCCC2(C)C1CC12OC1C(O)C(CO)=CC2O (centres undefined) | 79.7% (inactive) | – |
| OC[C@H]1O[C@@H](OC[C@H]2O[C@@H](OC/C=C/c3ccccc3)[C@H](O)[C@@H](O)[C@@H]2O)[C@@H](O)[C@@H]1O | 83.3% [at 17.3 µM] (inactive) | – |
| NC(=O)c1cnc(NCCc2ccc(O)c(Cl)c2)nc1NCc1ccccc1 | – | 0.0231 µM (active) |
| C=C1[C@@H]2[C@H]3OC(=O)C(=C)[C@@H]3CC[C@@](C)(O)[C@@H]2C[C@@H]1O[C@@H]1O[C@H](CO)[C@@H](O)[C@H](O)[C@H]1O | 80.4% [at 17.3 µM] (inactive) | – |
| CSc1ccc(C(=O)N[C@@H]2CCCC[C@@H]2NC(=O)CNC(=O)c2cc(C(F)(F)F)ccc2NC(=O)NC(C)C)cc1 | 50.2% (inactive) | – |
| Cc1cc(O)c(C(C)C)cc1Cl | 68.3% (inactive) | – |
| c1ccc2c(Nc3nnc(-c4ccncc4)s3)cccc2c1 | 59.5% (inactive) | – |
| C=CC1C(O[C@@H]2O[C@H](CO)[C@@H](O)[C@H](O)[C@H]2O)OC=C(C(=O)OC)C1Cc1nccc2c1[nH]c1ccccc12 (some centres undefined) | 69.7% [at 17.3 µM] (inactive) | – |
| CCC1OC(=O)C(C)CC(C)C(=O)/C(C)=C/C(C)C(=O)/C=C/C1(C)O (centres undefined) | 68.1% (inactive) | – |
| COC(=O)[C@H](O)[C@H]1C(C)(C)[C@H](OC(C)=O)[C@@]2(O)C(=O)[C@]1(C)C1CC[C@]3(C)C(CC(=O)O[C@H]3c3ccoc3)[C@]13O[C@@H]32 (some centres undefined) | 72.5% [at 17.3 µM] (inactive) | – |
| CC1=C(CC/C(C)=C/C(=O)O)[C@@]2(C)CCCC(C)(C)C2CC1=O (some centres undefined) | 69.5% (inactive) | – |
| CC(=O)O[C@H]1[C@H](Oc2ccccc2COC(=O)C2(O)C=CCCC2=O)O[C@H](CO)[C@@H](O)[C@@H]1O (some centres undefined) | 50.6% [at 17.3 µM] (inactive) | – |
| Nc1ccc(S(=O)(=O)Nc2nccs2)cc1 | – | inactive |
| CC(=O)/C=C/C1C(C)CC(O[C@@H]2O[C@H](CO)[C@@H](O)[C@H](O)[C@H]2O)CC1(C)C (some centres undefined) | 61.2% (inactive) | – |
| C=C(CC/C=C(\C)C(=O)O)C1(O)CC=C(C)CC1 (centres undefined) | 79.6% (inactive) | – |
| NS(=O)(=O)c1ccc(N2CCN(CC[C@@H]3OCCc4ccccc43)CC2)cc1 | – | 11.6 µM (active) |

| Compound | viability (% of control) | Potency |
| --- | --- | --- |
| COc1ccc(CNCc2cccc3ccccc23)cc1 | 57.1% (inactive) | – |
| C[C@]12CCC[C@](C)(C(=O)O)C1[C@@H](O)[C@@H](O)C13CC(CCC12)C(CO)(O[C@@H]1O[C@H](CO)[C@@H](O)[C@H](O)[C@H]1O)C3 (some centres undefined) | 81.5% [at 17.3 µM] (inactive) | – |
| C[C@@H]1CN(CC(=O)Nc2ccc3c(c2)Cc2cccc(-c4cc(=O)cc(N5CCOCC5)o4)c2S3)C[C@H](C)O1 | – | 8.33 µM (active) |
| CC1CC(=O)C2=C(C1)C1OC1C1(O)C2C(=O)c2cccc(O)c2C1O (centres undefined) | 6.09% (inactive) | – |
| COc1cc(C2OCC3C(c4ccc(OC5OC(CO)C(O)C(O)C5O)c(OC)c4)OCC23)ccc1O (centres undefined) | 69.1% [at 17.3 µM] (inactive) | – |
| CC1CC(=O)C2C(O)(C1)CC(O)C13OC1c1c(O)cccc1C(=O)C23O (centres undefined) | – | 14.3 µM (active) |
| O=c1c2ccccc2nc2n1CCC2O (centres undefined) | 82.6% [at 91.9 µM] (inactive) | – |
| CC(C)CC1OC(=O)C2CCCN2C(=O)CCNC(=O)C(Cc2ccccc2)NC(=O)C(C(C)C)N(C)C(=O)C(C(C)C)N(C)C1=O (centres undefined) | 59.1% [at 17.3 µM] (inactive) | – |
| O=C(O)C(Cc1ccccc1)NC(=O)C1CCCN1 (centres undefined) | 77.2% (inactive) | – |
| CN(CCOc1ccc(C[C@H](Nc2ccccc2C(=O)c2ccccc2)C(=O)O)cc1)c1ccccn1 | 49.8% (inactive) | – |
| COc1cc(CCC2=NN=C(NC(=O)c3ccc(N4C[C@@H](C)N[C@@H](C)C4)cc3)C2)cc(OC)c1 | – | 0.461 µM (active) |
| C=CC(C)(CC/C=C(\C)C(=O)OC[C@H]1O[C@@H](OC(C)(C=C)CC/C=C(\C)C(=O)O[C@H]2[C@H](O)[C@@H](O)[C@H](OC(C)(C=C)CC/C=C(\C)C(=O)O)O[C@@H]2CO)[C@H](O)[C@@H](O)[C@@H]1O)O[C@@H]1O[C@H](CO)[C@@H](O)[C@H](O)[C@H]1O (some centres undefined) | 81.1% [at 9.25 µM] (inactive) | – |
| C=C1CC[C@H]2[C@@](C)(CCC(OC3OC(CO)C(O)C(O)C3O)[C@@]2(C)CO)C1C(=O)CC1=CCOC1=O (some centres undefined) | 78.1% [at 17.3 µM] (inactive) | – |
| C[C@@H]1N[C@H]2N(C1=O)c1ccccc1[C@@]2(O)C[C@@H]1C(=O)N[C@@H](C)c2nc3ccccc3c(=O)n21 | 49% [at 17.3 µM] (inactive) | – |
| C=C[C@@]1(C)CCC2C(=CCC3[C@]2(C)CCC[C@@]3(C)C(=O)O)C1 (some centres undefined) | 47.2% (inactive) | – |
| C=C1CC[C@H]2C(=C)CC[C@H]3C(=C)C(=O)O[C@@H]3[C@@H]12 | – | 4.11 µM (active) |
| C[C@H]1[C@H](C)CC[C@]2(C(=O)O)CC[C@]3(C(=O)O)C(=CCC4[C@@]5(C)CC[C@H](O[C@@H]6O[C@H](C)[C@@H](O)[C@H](O)[C@H]6O)C(C)(C)C5CC[C@]43C)[C@H]12 (some centres undefined) | 83.4% [at 17.3 µM] (inactive) | – |
| CN(Cc1ccc(C(C)(C)C)cc1)Cc1cccc2ccccc12 | 79.9% (inactive) | – |
| CN(C/C=C/C#CC(C)(C)C)Cc1cccc2ccccc12 | 76.8% (inactive) | – |
